In assay [1] the test system is XIP peptide (Xip251-270) binding. In words: small-molecule binders of XIP peptide, primary screen, biochemical, small-molecule microarray, fluorescence 635/667 nm, 0.1 µg/mL protein (AID 1182). The following applies: fluorescent protein binding, 635 nm, higher = more signal, called active from +8 up or from −8 down.
The subject of a further assay is XIP peptide (Xip251-270). The assay can be described thus: small-molecule binders of XIP peptide, primary screen, biochemical, small-molecule microarray, fluorescence 635/667 nm, 0.5 µg/mL protein (AID 1183). Conditions: small-molecule microarray binding, fluorescence 635 nm; higher = more signal.
The nature of assay [2]: Plasmodium falciparum growth inhibition, primary screen, strain 3D7, DAPI fluorescence, 100 nL (AID 1184).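 Also: parasites grown inside human red blood cells in medium with human serum.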 The following applies: P. falciparum 3D7 growth, 3 d, higher = more signal.
Assay [3] has as its target Homeobox protein Hox-A13 (Mus musculus) (UniProt Q62424). The assay can be described thus: inhibitors of HoxA13-DNA binding, primary screen, biochemical, fluorescence polarization, labeled oligonucleotide (AID 1185). Conditions: 15 min, higher = more signal, called active from +8 up or from −8 down. (In general: Polarisation of emitted light reports the rotation of a fluorescent probe.)

The source made the active and inactive calls.

Chain of Homeobox protein Hox-A13 (Mus musculus) (Q62424 whole entry, looked up): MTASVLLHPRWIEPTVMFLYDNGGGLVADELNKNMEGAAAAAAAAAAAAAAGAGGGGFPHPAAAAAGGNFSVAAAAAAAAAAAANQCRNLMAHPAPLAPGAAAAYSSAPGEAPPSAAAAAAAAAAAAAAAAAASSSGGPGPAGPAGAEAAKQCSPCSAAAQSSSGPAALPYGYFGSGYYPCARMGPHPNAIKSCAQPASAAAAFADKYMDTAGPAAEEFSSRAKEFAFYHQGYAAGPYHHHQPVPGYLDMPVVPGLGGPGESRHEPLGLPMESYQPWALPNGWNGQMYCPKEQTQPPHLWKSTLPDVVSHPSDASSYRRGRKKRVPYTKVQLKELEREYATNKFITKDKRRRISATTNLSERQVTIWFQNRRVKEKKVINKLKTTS

`COc1ccc(COC(=O)NN=C2C[C@@H](O)[C@@H](O)[C@@H]3[C@@H]4C(=O)N(Cc5ccccc5)C(=O)[C@@H]4CC[C@H]23)cc1`: the composite z-score in assay [1] is 0.0712 (inactive); in the assay on XIP peptide (Xip251-270), -0.0564. Moreover, the z-score in assay [2] was 0.908; in assay [3], -1.81 (inactive).
With `COc1ccc(O[C@H]2C=C[C@@H](c3ccccc3)O[C@@H]2CON=C(C)CCC(=O)OC[C@H]2O[C@H](c3ccccc3)C=C[C@@H]2Oc2ccc(OC)cc2)cc1`, the values for the composite z-score (in assay [1]; in the assay on XIP peptide (Xip251-270)) were 0.392 (inactive) and -0.0127, respectively. Further, the z-score in assay [2] is -1.61; in assay [3], -0.19 (inactive).
For `O=C1CCCC(C2=CCCCC2=O)C1` (stereo not drawn), in that order: -0.273 (inactive), 0.0997, 0.488 and -1.63 (inactive).
For `CCOC(=O)[C@H](CC(C)C)NC(=O)CCC1CC(OC(=O)NCc2cccc3ccccc23)CC2(CCCC(COC(=O)NCc3cccc(C(F)(F)F)c3)O2)O1` (stereo partly drawn), in that order: -0.364 (inactive), -0.298, 0.688 and -0.443 (inactive).
With `CC(C)=CCCC(C)=CCON=C1C[C@@H](O)[C@@H](O)[C@@H]2[C@@H]3C(=O)N(C4CCCCC4)C(=O)[C@@H]3CC[C@@H]12`, the values for the composite z-score (in assay [1]; with XIP peptide (Xip251-270)) were -0.318 (inactive) and 0.426, respectively. Further, the values for the z-score in assay [2] and in assay [3] were 0.242 and -2.99 (inactive), respectively.
For `CO[C@H]1COC(=O)CC=C[C@@H](C)[C@H](NS(=O)(=O)c2ccc(C)cc2)COC(=O)CCC[C@@H]1C`, the composite z-score in assay [1] was 0.0922 (inactive); in the assay on XIP peptide (Xip251-270) it was 0.231. In addition, the z-score was 1.19 in assay [2] and -0.499 (inactive) in assay [3].
For `COC(=O)[C@H](C)NC(=O)CCC1CC(OC(=O)NCc2ccc3c(c2)OCO3)CC2(CCCC(COC(=O)NCc3cccc(C(F)(F)F)c3)O2)O1` (stereo partly drawn), in that order: 0.2 (inactive), 0.717, -2.06 and -5.57 (inactive).
For `COC(=O)[C@H](C)NC(=O)CCC1CC(OC(=O)NCc2ccc3c(c2)OCO3)CC2(CCCC(COC(=O)NCCc3ccccc3OC)O2)O1` (stereo partly drawn), in that order: 0.516 (inactive), 0.588, -0.143 and -6.43 (inactive).
`COc1ccc(O[C@H]2C=C[C@@H](c3ccccc3)O[C@@H]2CON=C2[C@H]3CCn4c(=O)n(-c5ccccc5)c(=O)n4[C@H]3[C@H](O)[C@@H]3O[C@H]23)cc1`: the values for the composite z-score (in assay [1]; with XIP peptide (Xip251-270)) were -0.454 (inactive) and 0.742, respectively. Moreover, the z-score in assay [2] was -0.725; in assay [3] it was -4.59 (inactive).
`COc1ccc(O[C@H]2C=C[C@@H](c3ccccc3)O[C@@H]2CON=C(C)C)cc1`: the composite z-score in assay [1] was 0.862 (inactive); in the assay on XIP peptide (Xip251-270), 0.267. In addition, the z-score was 0.894 in assay [2] and 2.39 (inactive) in assay [3].
As for `Cc1cc2c(nc1C)CCCCN2CC(C)ON=C1[C@H]2CCn3c(=O)n(-c4ccccc4)c(=O)n3[C@H]2[C@H](O)[C@@H]2O[C@H]12` (stereo partly drawn), the composite z-score in assay [1] was -0.239 (inactive); in the assay on XIP peptide (Xip251-270) it was 0.7. Besides, the z-score was -1.94 in assay [2] and -4.23 (inactive) in assay [3].
In the case of `CON=C[C@@H](NS(=O)(=O)c1ccc(C)cc1)[C@H](C)C=CCC(=O)OC`, the results for the composite z-score (in assay [1]; with XIP peptide (Xip251-270)) were 0.212 (inactive) and 0.332, respectively. For the same compound, the z-score was 1.25 in assay [2] and 1.12 (inactive) in assay [3].
As to `CC(C)(C)N1C(=O)[C@H]2[C@H]3[C@H](O)[C@H](O)CC(=O)[C@@H]3CC[C@H]2C1=O`, the composite z-score in assay [1] is -0.138 (inactive); in the assay on XIP peptide (Xip251-270), 0.419. Also, the z-score in assay [2] is -0.507; in assay [3] it was -0.472 (inactive).
Take `CCOC(=O)[C@H](Cc1ccccc1)NC(=O)CCC1CC(OC(=O)NCc2ccc3c(c2)OCO3)CC2(CCCC(COC(=O)NCCC(C)C)O2)O1` (stereo partly drawn): the results for the composite z-score (in assay [1]; in the assay on XIP peptide (Xip251-270)) were 0.644 (inactive) and 0.18, respectively. The z-score in assay [2] is -1.2; in assay [3] it was -6.91 (inactive).
Take `CCOC(=O)[C@H](CC(C)C)NC(=O)CCC1CC(OC(=O)NCc2cccc3ccccc23)CC2(CCCC(COC(=O)NCC3CCCCC3)O2)O1` (stereo partly drawn): the figures for the composite z-score (in assay [1]; in the assay on XIP peptide (Xip251-270)) were -0.145 (inactive) and 0.539, respectively. For the same compound, the z-score in assay [2] was -2.01; in assay [3], -4.22 (inactive).
For `CC(C)CCN1CCc2nc(COc3ccccc3)c3c(c2C1)CO[C@@H](C)C3`, in that order: 0.0821 (inactive), 0.143, 0.329 and -5.02 (inactive).
Consider `Cc1cc2c(c(=O)o1)[C@@H](O)[C@H]1O[C@H]1C2=O`, for which the composite z-score in assay [1] is -0.483 (inactive); in the assay with XIP peptide (Xip251-270), 0.274. The z-score in assay [2] was -0.807; in assay [3], -1.3 (inactive).
For `CC(=O)OC[C@H]1O[C@@H](ON=C(C)CCN2CCCc3nc(C)c(C)cc32)[C@H](OC(C)=O)[C@@H](OC(C)=O)[C@@H]1OC(C)=O`, in that order: -0.444 (inactive), 0.667, -1.3 and -5.84 (inactive).
Take `O=C1CCCC=C1C(O)CCOC(c1ccccc1)(c1ccccc1)c1ccccc1` (stereo not drawn): the composite z-score is -0.0848 (inactive) in assay [1] and -0.364 in the assay on XIP peptide (Xip251-270). Besides, the z-score is -1.1 in assay [2] and -4.61 (inactive) in assay [3].
For `CC(CCN1CCCCc2nc(C)c(C)cc21)=NO[C@@H](C)c1cn([C@H](CO)Cc2ccccc2)nn1`, in that order: 0.305 (inactive), 0.521, -0.257 and -4.4 (inactive).
For `O=C1[C@H]2[C@H]3[C@H](O)[C@H](O)CC(=NOCc4ccccc4)[C@@H]3CC[C@H]2C(=O)N1c1ccc(F)cc1F`, in that order: -0.228 (inactive), 0.0159, -0.545 and 0.941 (inactive).
For `CC(C)CON=C1C[C@@H](O)[C@@H](O)[C@@H]2[C@@H]3C(=O)N(C[C@@H]4CCCO4)C(=O)[C@@H]3CC[C@@H]12`, in that order: -0.0867 (inactive), 0.205, 0.192 and -0.771 (inactive).

These data come from PubChem BioAssay.
